PubChem BioAssay AID1259420 (Broad Institute, 2018)
Several values for one entry are separate records, joined by “and”; a condition that tells them apart may be missing. Equal entries are not always repeated. In all, about 1,000 compounds went through this assay and about 250 (25%) were called active. Inconclusive results (about 31%) are left out. How the calls were made is not given here. The list is a sample of the results. Entries with a potency or affinity are not part of this list.

Experiment: compound activity on host-cell Toxoplasma growth – dose response (AID 1259420);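 further: host cells were HeLa; final incubation lasted 72 hours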
Conditions: Toxoplasma gondii growth in host cells, no IFN-gamma; at 19.5 µM unless noted

Row | SMILES | max activity
1 | Cn1nc2c(c1C(=O)Nc1ccc(N3CCCCC3)c(F)c1)CCCC2 | 25.8% [at 10 µM] (inactive)
2 | Cc1ccccc1-c1ccc([C@H]2[C@@H](CO)N3C(=O)CN(C(=O)c4ccncc4)C[C@@H]23)cc1 | -13.9% [at 0.16 µM] (inactive)
3 | CN(C)C1CCN(Cc2cccc(C#N)c2)C(C(=O)O)C1 (stereo not given) | 8.23% (inactive)
4 | Cc1nnsc1CN(C)Cc1[nH]c2ccc(F)cc2c1C | 12.6% [at 0.16 µM] (inactive)
5 | CC(C)NC(=O)N1CC(=O)N2[C@H](CO)[C@H](c3ccc(/C=C/c4ccccc4)cc3)[C@@H]2C1 | 20.9% (inactive)
6 | COc1ccc(-c2nc(NCCN3CCN(C)CC3)c3ccccc3n2)cc1 | 12.8% (inactive)
7 | COc1ccc(-c2ccc([C@H]3[C@H]4CN(Cc5ccccc5)CC(=O)N4[C@H]3CO)cc2)cc1 | 43.4% (inactive)
8 | COc1ccc(-c2nc(NCCN3CCOCC3)c3ccccc3n2)cc1 | 8.12% (inactive)
9 | COc1ccc(-c2nc(NCCN3CCC(C)CC3)c3ccccc3n2)cc1 | 5.6% [at 10 µM] (inactive)
10 | COc1ccc(-c2nc(NCCCN3CCCC3)c3ccccc3n2)cc1 | 7.2% (inactive)
11 | CC(c1cc2ccccc2s1)N(O)C(N)=O (stereo not given) | -4.76% [at 5 µM] (inactive)
12 | CN1[C@H](CO)[C@@H]2c3ccccc3N(C(=O)C3CCCCC3)C[C@@H]21 | -10.7% [at 0.3 µM] (inactive)
13 | O=S(=O)(c1cccs1)N1CCCCN2[C@@H](CO)[C@@H](c3ccc(/C=C/c4ccccc4)cc3)[C@@H]2C1 | 38.2% (inactive)
14 | C/C=C/c1ccc([C@@H]2[C@@H](CO)N3CCCCN(CCC(F)(F)F)C[C@@H]23)cc1 | 39.6% (inactive)
15 | O=S(=O)(c1ccccc1)N1CCCCN2[C@@H](CO)[C@H](c3ccc(C#CC4CCCC4)cc3)[C@@H]2C1 | 49.6% (inactive)
16 | C/C=C/c1ccc([C@H]2[C@@H](CO)N3CCCCN(S(=O)(=O)c4ccc(OC)cc4)C[C@H]23)cc1 | 19.6% (inactive)
17 | CCC[C@@]1(CCc2ccccc2)CC(=O)C([C@H](CC)c2cccc(NS(=O)(=O)c3ccc(C(F)(F)F)cn3)c2)C(=O)O1 (stereo not given in full) | 6.55% [at 10 µM] (inactive)
18 | Cc1ccc(-c2ccc([C@H]3[C@@H](CO)N4C(=O)CN(C(=O)NC(C)C)C[C@@H]34)cc2)cc1 | -19.8% [at 5 µM] (inactive)
19 | COCCC(=O)c1cc2c(s1)CCN2Cc1cccnc1 | -10.9% [at 0.6 µM] (inactive)
20 | CN1CCC(=C2c3ccccc3C=Cc3ccccc32)CC1 | 23.8% (inactive)
21 | N#C[C@H]1[C@@H](c2ccc(-c3cccnc3)cc2)[C@@H](CO)N1C(=O)Nc1ccc(F)cc1 | 7.86% (inactive)
22 | COc1cccc(C#Cc2ccc([C@H]3[C@@H](C#N)N(C(=O)c4ccccn4)[C@@H]3CO)cc2)c1 | 21.5% (inactive)
23 | N#C[C@H]1[C@H](c2ccc(C#Cc3ccccc3F)cc2)[C@@H](CO)N1C(=O)c1cccnc1 | -12.3% [at 10 µM] (inactive)
24 | N#C[C@H]1[C@@H](c2ccc(C3=CCCCC3)cc2)[C@@H](CO)N1C(=O)Nc1ccccc1F | 15.8% [at 10 µM] (inactive)

Row | SMILES | max activity
25 | N#C[C@H]1[C@H](c2ccc(C#Cc3cccc(F)c3)cc2)[C@@H](CO)N1C(=O)C1CCOCC1 | 10.6% (inactive)
26 | CCCNC(=O)N1C[C@@H]2N[C@H](C1)C2c1ccc(-c2ccccc2C)cc1 (stereo not given in full) | 14.1% (inactive) and 25.2% (inactive)
27 | N#C[C@@H]1[C@H](c2ccc(C#Cc3cccc(F)c3)cc2)[C@H](CO)N1C(=O)C1CCOCC1 | 23.4% (inactive)
28 | COc1ccc(-c2ccc([C@H]3[C@H](C#N)N(C(=O)NC(C)C)[C@H]3CO)cc2)cc1 | 23.7% (inactive)
29 | CC(C)C#Cc1ccc([C@@H]2[C@H]3CN(S(=O)(=O)c4ccccc4)CC(=O)N3[C@H]2CO)cc1 | 15.9% (inactive)
30 | CN1C[C@H]2CN(Cc3ccc4c(c3)OCO4)CCC[C@@]2(C(=O)O)C1 | -10.3% [at 5 µM] (inactive)
31 | CS(=O)(=O)N1CC(=O)N2[C@H](CO)[C@@H](c3ccc(C#CCC4CCCC4)cc3)[C@@H]2C1 | 58.7% (inactive)
32 | CC(C)C#Cc1ccc([C@H]2[C@H](CO)N3C(=O)CN(C(=O)NC4CCCC4)C[C@@H]23)cc1 | -11.2% (inactive)
33 | COc1ccccc1-c1ccc([C@H]2[C@H](CO)N[C@@H]2C#N)cc1 | 29.5% (inactive)
34 | COc1ccccc1C#Cc1ccc([C@H]2[C@@H](CO)N3CCCCN(C(=O)C4CCC4)C[C@@H]23)cc1 | -3.84% [at 0.16 µM] (inactive)
35 | COc1ccccc1C#Cc1ccc([C@@H]2[C@@H](CO)N3CCCCN(C(=O)C4CCC4)C[C@H]23)cc1 | 18.4% [at 10 µM] (inactive)
36 | N#Cc1cccc(-c2ccc([C@@H]3[C@H]4CN(Cc5ccccc5F)CCCCN4[C@H]3CO)cc2)c1 | -16.7% [at 0.6 µM] (inactive)
37 | N#Cc1cccc(-c2ccc([C@H]3[C@H]4CN(Cc5ccccc5F)CCCCN4[C@H]3CO)cc2)c1 | 25.1% (inactive)
38 | O=C(C1CCC1)N1C[C@@H]2N[C@H](C1)C2c1ccc(/C=C/c2ccccc2)cc1 (stereo not given in full) | -22.2% [at 0.3 µM] (inactive)
39 | NCCNC(=O)c1nc(-c2ccc(Br)o2)no1 | 7.54% [at 0.08 µM] (inactive)
40 | O=C(Cc1cccnc1)N1CC(=O)N2[C@@H](CO)[C@H](c3ccc(C4=CCCCC4)cc3)[C@@H]2C1 | 18.9% [at 0.16 µM] (inactive)
41 | Cc1nc2c(cnn2-c2ccccc2)c(=O)n1-c1cccc2ccccc12 | -11.1% [at 10 µM] (inactive)
42 | CCS(=O)(=O)N1CCc2nc(-c3cccc(F)c3)nc(NC3CC3)c2C1 | -10.7% [at 2.6 µM] (inactive)
43 | COCC1(C(=O)N2CCc3c(nc(-c4ccccc4)[nH]c3=O)C2)CCC1 | 24.5% (inactive)
44 | Cc1ccc(CN2C[C@@H]3C[C@H](C(=O)Nc4ccccc4)[C@@H](C2)O3)cc1 | 4.12% [at 0.6 µM] (inactive)
45 | CC(C)CNC(=O)[C@H]1C[C@H]2CN(Cc3cccc(Cl)c3)C[C@H]1O2 | 13.8% [at 0.3 µM] (inactive)
46 | CC(C)(C)c1nc2ccccc2c2nnc(SCc3ccccn3)n12 | 9.04% [at 0.3 µM] (inactive)
47 | CN1CCN(Cc2cnc3n2CCN(CC2CCOCC2)C3)CC1 | 22.9% [at 1.2 µM] (inactive)
48 | CN(C)C(=O)CN1CCOCC2(CCN(CC3CCOC3)CC2)C1 (stereo not given) | 12.7% (inactive)

Row | SMILES | max activity
49 | CN1CCCN(C(=O)c2cc3c(c4ccccc4n3CC3CC3)n2S(C)(=O)=O)CC1 | 25.4% (inactive)
50 | O=C(c1cnccn1)N1CC(=O)N2[C@H](CO)[C@H](c3ccc(/C=C/c4ccccc4)cc3)[C@@H]2C1 | 9.53% [at 10 µM] (inactive)
51 | COC12CC(COC(=O)c3cncc(Br)c3)CN(C)C1Cc1cn(C)c3cccc2c13 (stereo not given) | -18.1% [at 1.2 µM] (inactive)
52 | CC(=O)NCc1nnn2c1CN(c1ncccn1)CCC2 | -8.02% [at 0.6 µM] (inactive) and 9.77% [at 0.6 µM] (inactive)
53 | CN1c2ccc(C#Cc3cccnc3)cc2[C@@H]2[C@@H](CCN2C(=O)c2cccc(F)c2)[C@H]1CO | 5.34% (inactive)
54 | COc1cccc(-c2ccc3c(c2)[C@@H]2[C@@H](CCN2C(=O)c2ccccc2F)[C@@H](CO)N3C)c1 | 24% (inactive)
55 | COc1ccc(-c2ccc3c(c2)[C@@H]2[C@@H](CCN2C(=O)c2ccncc2)[C@H](CO)N3C)cc1 | -18.6% [at 5 µM] (inactive)
56 | CCC(=O)N1CC[C@@H]2[C@@H](CO)N(C)c3ccc(-c4ccc(C#N)cc4)cc3[C@@H]21 | -14.1% [at 1.2 µM] (inactive)
57 | CCC(=O)N1CC[C@@H]2[C@H]1c1cc(-c3ccc(C#N)cc3)ccc1N(C)[C@H]2CO | -11.1% [at 0.6 µM] (inactive)
58 | CC(C)NC(=O)N1CC[C@@H]2[C@H]1c1cc(-c3ccc(F)cc3)ccc1N(C)[C@H]2CO | 11.4% [at 10 µM] (inactive)
59 | NC(N)=N/N=C/c1c(Cl)cccc1Cl | -13.6% [at 2.35 µM] (inactive)
60 | C=CCN1C(=O)CCCC12CCCN(S(=O)(=O)Cc1ccccc1)C2 (stereo not given) | -8.38% [at 10 µM] (inactive)
61 | CN(C)CCNC(=O)c1c2c(NCc3cccnc3)ncnc2n2ccccc12 | 8.13% [at 10 µM] (inactive)
62 | CCN1Cc2c(C(=O)Nc3ccc(C)cc3)ncn2-c2ccccc2S1(=O)=O | -12.3% [at 0.16 µM] (inactive)
63 | CC(C)N1c2ccc(F)cc2[C@@H]2CN(C(=O)c3ccco3)CC[C@H]21 | 9.4% (inactive)
64 | Cc1ccccc1-c1ccc([C@@H]2[C@@H](CO)N3CCCCN(S(=O)(=O)Cc4ccccc4)C[C@H]23)cc1 | 6.43% [at 10 µM] (inactive)
65 | Cc1ccoc1C(=O)N1CC[C@H]2CO[C@@H](CN3CCN(C)CC3)[C@@H]2C1 | -13% (inactive)
66 | COc1ccc(C[C@H]2CN(C(=O)c3ccnn3C)CC[C@H]2OC)cc1 | -12.6% [at 5 µM] (inactive)
67 | O=C(Nc1ccccc1)[C@@H]1[C@@H](CO)[C@@H]2Cn3c(ccc(C4=CCCCC4)c3=O)[C@@H]2N1Cc1cocn1 | -11.6% [at 10 µM] (inactive)
68 | CCN1CC2(CCN(C(=O)COc3ccccc3)CC2)COc2ccccc2S1(=O)=O | -3.38% [at 2.6 µM] (inactive)
69 | CCOCC1CC2(CCN(C(=O)COc3ccc(C)cc3)CC2)CO1 (stereo not given) | -10.4% [at 5 µM] (inactive)
70 | CC(C)n1ncc(NC(=O)Cn2ccc(-c3ccc(C(F)(F)F)cc3)n2)n1 | -7.47% [at 0.3 µM] (inactive)
